# Source: PubChem BioAssay AID2071 (Sanford-Burnham Center for Chemical Genomics, 2009)
# Out of some 280,000 compounds screened, about 1,700 (0.61%) were called active. No stated cut-off is given here; in the data, active means inhibition mostly above about 24% (no sharp cut-off); inactive means mostly below about 32%. Shown is part of a subset that was picked to be rich in actives.
# Assay: NALP1 inflammasome inhibitors in reconstituted yeast, colorimetric, S. cerevisiae, triplicate retest (AID 2071)
# Conditions: S. cerevisiae NALP1/ASC/caspase-1 growth, X-gal OD620, 72 h, stronger effect = higher value
compound,measurement,setting,value
CCCCCCCCCCCCn1ccc(=N)cc1,inhibition,at 10 µM unless noted,92.4% (active)
O=C(N/N=C/c1c(O)n(C2CC2)c(=S)[nH]c1=O)c1ccccc1,inhibition,at 10 µM unless noted,-16.2% (inactive)
COc1ccc(CNCCc2c[nH]c3ccccc23)cc1OC,inhibition,at 10 µM unless noted,-6% (inactive)
CCN1CCN(Cc2cc(OC)c3c(c2)OCO3)CC1,inhibition,at 10 µM unless noted,-2.2% (inactive)
CC(C)(C)c1ccc(OC(=O)N2CCCCC2)cc1,inhibition,at 10 µM unless noted,41% (active)
O=C(Nc1cccc(OC(=O)N2CCCCC2)c1)N1CCOCC1,inhibition,at 10 µM unless noted,-35.9% (inactive)
CN1CCN(C(=O)COc2ccc(C(C)(C)C)cc2Br)CC1,inhibition,at 10 µM unless noted,8.8% (inactive)
Cc1ccc(S(=O)(=O)N(C)c2ccc(C(=O)NCC3(N(C)C)CCCCC3)cc2)cc1,inhibition,at 10 µM unless noted,9.8% (inactive)
COc1ccc(CNCCc2ccc3c(c2)OCO3)c(OC)c1OC,inhibition,at 10 µM unless noted,30.6% (inactive)
CC(C)c1ccc(OCC(=O)N2CCCN(C)CC2)cc1,inhibition,at 10 µM unless noted,3.6% (inactive)
C=CCN1C(=O)NC(=O)/C(=C/c2ccc(OCC(=O)Nc3ccc(C)cc3)cc2)C1=O,inhibition,at 10 µM unless noted,25% (inactive)
CCN1CCN(c2nc3c(c(=O)[nH]2)CCC3)CC1,inhibition,at 10 µM unless noted,25.1% (inactive)
CN(C)/C=C(\C=[N+](C)C)c1[nH]ncc1[N+](=O)[O-],inhibition,at 10 µM unless noted,35.3% (active)
CCN(CC)C(=O)c1ccc(NC(=O)c2sccc2-c2ccccc2)cc1,inhibition,at 10 µM unless noted,1% (inactive)
O=C(N/N=C/c1c(O)n(C2CC2)c(=S)[nH]c1=O)c1ccccc1Cl,inhibition,at 10 µM unless noted,3.2% (inactive)
Clc1ccc2nc3c(c(-c4ccccc4)c2c1)CNCC3,inhibition,at 10 µM,45% (active)
same,inhibition,"triplicate retest, at 20 µM",66.3%
COc1ccc2[nH]c3c(c2c1)CCN[C@H]3C,inhibition,at 10 µM unless noted,14.7% (inactive)
COc1ccc(N=Cc2c(O)n(C)c(=O)[nH]c2=O)cc1,inhibition,at 10 µM unless noted,12.7% (inactive)
CN(c1ccccc1)c1ccc([N+](=O)[O-])c2nonc12,inhibition,at 10 µM unless noted,-7.2% (inactive)
Cc1nc2ccccc2c(=O)n1-c1ccc(Cl)cc1Cl,inhibition,at 10 µM unless noted,11.2% (inactive)
